15 molecules from PubChem BioAssay AID1362 (SRMLSC, 2008) can be followed below.

The whole screen tested about 190,000 compounds, of which about 4,000 (2.1%) were called active. Cut-off read from the data, not from the text of the source: active = inhibition above about 58%; inactive = the rest, inconclusive results apart; tested in S. cerevisiae. What follows is part of a selection rich in actives, with near analogues and random picks from the rest.

The test is described as follows: growth inhibition of WT strain, primary screen, mitochondrial fusion inhibitor project, WT and mutant strains, chemical genetic (AID 1362). To be noted: mitochondrial fusion phenotypic screen, at 10 µM.
Setting [1] is: WT strain, growth inhibition, stronger effect = higher value.

Regarding `CC(C(=O)Nc1ccc(Cl)cc1Cl)N1CC=C(c2ccccc2)CC1` (stereo not given), the inhibition under setting [1] is 70.9% (active) and the inhibition (mutant strain inhibition) was determined as 1.22%.
Consider `Cc1cc(C=C2C(=O)NC(=O)NC2=O)c(C)n1-c1ccncc1`, for which the inhibition runs as follows: under setting [1], -0.16% (inactive); (mutant strain inhibition) -6.83%.
Take `O=C(CCN1CCCCC1)NCC(=O)Nc1ccc(Br)cc1C(=O)c1ccccc1`: the inhibition reads like this: under setting [1], 7.53% (inactive); (mutant strain inhibition) 1.33%.
With `CC(c1ccccc1)(c1ccccc1)c1ccncc1`, the inhibition is 26.6% (inactive) under setting [1] and 19.3% (mutant strain inhibition).
Taken in the same sequence, the figures for `CC1=CC(=Cc2sc3ccccc3[n+]2C)C=C(C)O1` were 65.7% (active) and 63.1%.
Taken in the same sequence, the figures for `CCCOC(=O)C1C2c3ccccc3C(c3ccccc32)C1C(=O)O` (stereo not given) were -5.35% (inactive) and -6.76%.
On to `COP(=O)(NS(=O)(=O)c1ccccc1)OC`, for which the inhibition is, setting by setting: under setting [1], -9.16% (inactive); (mutant strain inhibition) -1.53%.
Turning to `COP(=O)(OC)C(NC(=O)c1ccc(C)cc1)C(Cl)(Cl)Cl` (stereo not given), the inhibition was 3.22% (inactive) under setting [1] and 7.65% (mutant strain inhibition).
As to `O=C(COC(=O)c1ccccc1)Nc1ccc(Cl)cc1C(=O)c1ccccc1`, the inhibition reads like this: under setting [1], 16.3% (inactive); (mutant strain inhibition) 10.6%.
Take `CN1CCN(C(=S)SCC(=O)Nc2ccc(Cl)cc2C(=O)c2ccccc2)CC1`: the inhibition under setting [1] is 7.01% (inactive) and the inhibition (mutant strain inhibition) amounted to 6.59%.
`O=C(OCCN1CCOCC1)C1(c2ccccc2)CCCC1`: the inhibition is, setting by setting: under setting [1], 8.37% (inactive); (mutant strain inhibition) 10.3%.
Taken in the same sequence, the figures for `COc1ccccc1N=Nc1c(O)[nH]c(=S)[nH]c1=O` were 4.7% (inactive) and 1.05%.
On to `O=C(CN1CCCCC1)Nc1ccc(Br)cc1C(=O)c1ccccc1Cl`, for which the inhibition runs as follows: under setting [1], 74.3% (active); (mutant strain inhibition) 9.62%.
On to `CCOC(=O)C1(CCc2ccccc2)CCN(Cc2ccco2)CC1`, for which the inhibition was 12.8% (inactive) under setting [1] and 4.98% (mutant strain inhibition).
In the case of `O=C(Cn1c(=O)n(CC2CS2)c2ccccc21)N1CCCCC1` (stereo not given), the inhibition is, setting by setting: under setting [1], 0.43% (inactive); (mutant strain inhibition) -0.1%.
